The text below walks through data of PubChem BioAssay.

Test [1] is described as follows: anti-His antibody binders, primary screen, artefact control for SMM control protein annotation, biochemical, small-molecule microarray, 635 nm fluorescence (AID 1128).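 Note: score merges feature fluorescence with signal-to-noise for each printed compound spot.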 To be noted: anti-His Alexa647 antibody binding, higher = more signal.
For test [2], the system named is Human papillomavirus type 1a E7 protein (residues 1-88). Kind of test: HPV1a E7 small-molecule binders, primary screen, biochemical, small-molecule microarray, residues 1-88, 635 nm (AID 1129). To be noted: small-molecule microarray binding, fluorescence 635 nm; higher = more signal.
In test [3] the target is Focal adhesion kinase 1 (Homo sapiens) (UniProt Q05397). Put plainly: small-molecule microarray binders of FAK, primary screen, biochemical, 635/667 nm fluorescence, BSA, DTT (AID 1130).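 Note: composite of spot emission at 667 nm and signal to noise over triplicate slides.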 The following applies: PTK2 binding, 635 nm fluorescence, higher = more signal.
Test [4] concerns Fibrinogen (Alexa647-labelled). Kind of test: fibrinogen binders on compound microarrays, profiling panel, artefact control for SMM control-protein annotation, biochemical, small-molecule microarray, 635/667 nm fluorescence (AID 1131).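 Note: z-score merges 667 nm fluorescence with per-spot signal-to-noise over triplicate slides.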 To be noted: fibrinogen-A647 binding fluorescence, higher = more signal.
In test [5] the target is Follistatin (Homo sapiens) (UniProt P19883). Kind of test: follistatin binders on small-molecule microarrays, primary screen, biochemical, small-molecule microarray, 635/667 nm fluorescence (AID 1132). The following applies: FST binding, 635 nm fluorescence, higher = more signal.
The target in test [6] is Fibroblast growth factor 2 (Homo sapiens) (UniProt P09038). Put plainly: FGF2 binders on small-molecule microarrays, primary screen, biochemical, small-molecule microarray, 635/667 nm fluorescence (AID 1133). To be noted: small-molecule microarray binding, FGF2, fluorescence 635/667; higher = more signal.
The nature of test [7]: mitochondrial membrane potential change in A549 cells, profiling panel, cell-based, JC-1 fluorescence, basal, 24 h, 100 nL (AID 1138).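 Note: A549 lung adenocarcinoma cells under basal conditions with no added stimulus; test concentration not given here.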 To be noted: higher = more signal.
In another test the test system is Lefty1. Put plainly: Lefty1 binders on small-molecule microarrays, primary screen, biochemical, small-molecule microarray, 635/667 nm fluorescence (AID 1139). To be noted: small-molecule microarray binding, fluorescence 635/667; higher = more signal.
For test [8], the system named is wheat germ agglutinin (Triticum aestivum), Alexa647-labelled. Put plainly: wheat germ agglutinin binders on compound microarrays, profiling panel, artefact control for SMM control-protein annotation, biochemical, small-molecule microarray, 635/667 nm fluorescence (AID 1140).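 Note: score merges 667 nm feature emission with signal to noise over triplicate slides.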 To be noted: WGA-A647 binding, 635 nm fluorescence, higher = more signal.
For test [9], the target named is Luciferin 4-monooxygenase (Photinus pyralis) (UniProt P08659). Kind of test: firefly luciferase enzyme inhibitors, primary screen, biochemical, luminescence, purified enzyme, 2006 set (AID 1141).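 Note: cell-free assay with purified firefly luciferase at 100 ng per well in PBS; test concentration not given here.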 To be noted: SteadyGlo luminescence, 30 min, higher = more signal, called active from +8 up or from −8 down.
In test [10] the test system is Wnt5a (protein binding on small-molecule microarray). Put plainly: Wnt5a binders on small-molecule microarray, primary screen, biophysical, 635/667 nm fluorescence (AID 1142).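 Note: fluorescence read at 667 nm with signal to noise per printed feature.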 To be noted: 635 nm fluorescence, higher = more signal.
Test [11] in a line: cell viability in Huh7 cells, primary screen, cytotoxicity control for HCV replication inhibitor project, CellTiter-Glo luminescence, basal, 48 h (AID 1143).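 Note: Huh7 hepatoma cells carrying a hepatitis C replication reporter with no stimulus; test concentration not given here.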 To be noted: Huh7 HCV replicon, higher = more signal, called active from +8 up or from −8 down.
The nature of test [12]: P. aeruginosa biofilm formation inhibitors, primary screen, PAO1 strain, BacTiter-Glo luminescence, LB-PBS (AID 1144). The following applies: 12 h, higher = more signal.
Test [13] in a line: CREB reporter modulators without forskolin, primary screen, cell-based, PC12, CRE-LacZ reporter, unstimulated (AID 1145). The following applies: no forskolin, luminescence, 4.5 h, higher = more signal, called active from +8 up or from −8 down.
A short description of test [14]: CREB reporter modulators under forskolin, primary screen, cell-based, PC12, CRE-LacZ reporter, forskolin-stimulated (AID 1146).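 Note: PC12 cells with 6xCRE LacZ reporter stimulated by forskolin 10 µM; beta-galactosidase reporter signal reflecting CREB driven transcription.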 To be noted: luminescence, 4.5 h, higher = more signal, called active from +8 up or from −8 down.
The target of test [15] is Streptavidin (Streptomyces avidinii) (UniProt P22629). Kind of test: streptavidin binders on small-molecule microarray, primary screen, artefact control for SMM compound annotation, biophysical, 635/667 nm fluorescence (AID 1147).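 Note: signal reflects streptavidin binding to arrayed compounds as a control protein.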 The following applies: streptavidin binding, higher = more signal.
A short description of test [16]: small-molecule binders of probe aInhba, primary screen, biochemical, small-molecule microarray, 635/667 nm fluorescence (AID 1148).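 Note: score merges 667nm spot fluorescence with signal-to-noise for antibody binding to printed compounds.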 To be noted: higher = more signal.
In test [17] the target is Torsin-1A (Homo sapiens) (UniProt O14656). Put plainly: torsin A binders from cell lysate, primary screen, small-molecule microarray, wild-type, 635/667 nm (AID 1149). To be noted: COS7 hTOR1A-WT lysate, 635 nm fluorescence, higher = more signal.
Test [18] has the same target. Kind of test: small-molecule binders of mutant TOR1A in lysate, primary screen, cell lysate, small-molecule microarray, COS7 lysate, 635/667 nm fluorescence (AID 1150).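 Note: score pools 667 nm emission and signal to noise measuring lysate protein binding.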 To be noted: COS7 hTOR1A mutant lysate, 635 nm fluorescence, higher = more signal.
Test [19] deals with Sonic hedgehog protein (Shh). Kind of test: small-molecule binders of Shh protein, primary screen, biochemical, small-molecule microarray, 635/667 nm fluorescence (AID 1151).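 Note: Shh protein binding to compounds spotted on small-molecule microarray slides; score combines spot fluorescence intensity with signal-to-noise across triplicate slides.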 To be noted: small-molecule microarray binding, 635 nm fluorescence; higher = more signal.

Activity calls are given as the source filed them. Unless noted, the rule behind the calls is not given here.

Streptavidin (Streptomyces avidinii), sequence (P22629 whole entry, looked up): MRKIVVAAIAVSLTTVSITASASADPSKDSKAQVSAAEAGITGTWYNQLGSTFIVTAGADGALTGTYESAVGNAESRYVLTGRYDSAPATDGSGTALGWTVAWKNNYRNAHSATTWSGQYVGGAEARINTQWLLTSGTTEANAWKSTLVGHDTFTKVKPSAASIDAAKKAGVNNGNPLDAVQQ
Fibroblast growth factor 2 (Homo sapiens), sequence (P09038 whole entry, looked up): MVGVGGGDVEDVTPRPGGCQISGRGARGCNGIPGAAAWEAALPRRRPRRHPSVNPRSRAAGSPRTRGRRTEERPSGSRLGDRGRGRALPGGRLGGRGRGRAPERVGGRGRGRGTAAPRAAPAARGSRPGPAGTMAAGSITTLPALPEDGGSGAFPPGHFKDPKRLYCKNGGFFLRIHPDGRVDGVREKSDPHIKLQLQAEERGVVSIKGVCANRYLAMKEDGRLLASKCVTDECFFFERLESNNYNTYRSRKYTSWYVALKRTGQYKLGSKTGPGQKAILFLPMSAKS
Follistatin (Homo sapiens), sequence (P19883 whole entry, looked up): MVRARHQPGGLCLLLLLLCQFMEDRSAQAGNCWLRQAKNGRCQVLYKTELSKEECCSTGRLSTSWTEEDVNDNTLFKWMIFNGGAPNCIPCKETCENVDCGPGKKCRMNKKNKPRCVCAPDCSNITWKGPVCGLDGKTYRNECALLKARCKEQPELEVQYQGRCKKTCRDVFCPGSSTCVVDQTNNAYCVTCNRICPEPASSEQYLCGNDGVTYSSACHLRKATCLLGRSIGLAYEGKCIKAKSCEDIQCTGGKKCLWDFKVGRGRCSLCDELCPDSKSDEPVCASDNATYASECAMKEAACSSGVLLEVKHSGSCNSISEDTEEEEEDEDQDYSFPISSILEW
Torsin-1A (Homo sapiens), sequence (O14656 whole entry, looked up): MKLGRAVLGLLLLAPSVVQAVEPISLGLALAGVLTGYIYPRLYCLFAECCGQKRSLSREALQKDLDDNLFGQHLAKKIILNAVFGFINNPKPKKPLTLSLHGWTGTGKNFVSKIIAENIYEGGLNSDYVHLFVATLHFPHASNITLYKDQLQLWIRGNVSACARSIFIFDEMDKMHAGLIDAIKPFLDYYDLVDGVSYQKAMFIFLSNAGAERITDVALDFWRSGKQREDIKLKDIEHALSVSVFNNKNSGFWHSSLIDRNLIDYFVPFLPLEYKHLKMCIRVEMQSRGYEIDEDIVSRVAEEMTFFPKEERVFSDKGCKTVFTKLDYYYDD
Luciferin 4-monooxygenase (Photinus pyralis), sequence (P08659 whole entry, looked up): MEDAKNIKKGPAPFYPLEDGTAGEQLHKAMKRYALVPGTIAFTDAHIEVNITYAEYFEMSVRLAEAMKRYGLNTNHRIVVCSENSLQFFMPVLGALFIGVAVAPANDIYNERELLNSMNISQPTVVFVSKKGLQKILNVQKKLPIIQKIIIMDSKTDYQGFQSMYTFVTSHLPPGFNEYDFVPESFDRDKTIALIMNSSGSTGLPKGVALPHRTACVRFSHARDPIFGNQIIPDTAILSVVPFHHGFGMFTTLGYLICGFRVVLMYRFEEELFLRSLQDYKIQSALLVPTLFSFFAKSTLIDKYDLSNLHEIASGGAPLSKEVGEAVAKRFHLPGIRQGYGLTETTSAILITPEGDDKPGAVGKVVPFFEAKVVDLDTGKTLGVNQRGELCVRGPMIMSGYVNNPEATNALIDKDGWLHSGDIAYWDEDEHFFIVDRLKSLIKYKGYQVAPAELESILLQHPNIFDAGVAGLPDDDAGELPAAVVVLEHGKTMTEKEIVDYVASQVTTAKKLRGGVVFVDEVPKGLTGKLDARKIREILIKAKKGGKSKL
Focal adhesion kinase 1 (Homo sapiens), sequence (Q05397 whole entry, looked up): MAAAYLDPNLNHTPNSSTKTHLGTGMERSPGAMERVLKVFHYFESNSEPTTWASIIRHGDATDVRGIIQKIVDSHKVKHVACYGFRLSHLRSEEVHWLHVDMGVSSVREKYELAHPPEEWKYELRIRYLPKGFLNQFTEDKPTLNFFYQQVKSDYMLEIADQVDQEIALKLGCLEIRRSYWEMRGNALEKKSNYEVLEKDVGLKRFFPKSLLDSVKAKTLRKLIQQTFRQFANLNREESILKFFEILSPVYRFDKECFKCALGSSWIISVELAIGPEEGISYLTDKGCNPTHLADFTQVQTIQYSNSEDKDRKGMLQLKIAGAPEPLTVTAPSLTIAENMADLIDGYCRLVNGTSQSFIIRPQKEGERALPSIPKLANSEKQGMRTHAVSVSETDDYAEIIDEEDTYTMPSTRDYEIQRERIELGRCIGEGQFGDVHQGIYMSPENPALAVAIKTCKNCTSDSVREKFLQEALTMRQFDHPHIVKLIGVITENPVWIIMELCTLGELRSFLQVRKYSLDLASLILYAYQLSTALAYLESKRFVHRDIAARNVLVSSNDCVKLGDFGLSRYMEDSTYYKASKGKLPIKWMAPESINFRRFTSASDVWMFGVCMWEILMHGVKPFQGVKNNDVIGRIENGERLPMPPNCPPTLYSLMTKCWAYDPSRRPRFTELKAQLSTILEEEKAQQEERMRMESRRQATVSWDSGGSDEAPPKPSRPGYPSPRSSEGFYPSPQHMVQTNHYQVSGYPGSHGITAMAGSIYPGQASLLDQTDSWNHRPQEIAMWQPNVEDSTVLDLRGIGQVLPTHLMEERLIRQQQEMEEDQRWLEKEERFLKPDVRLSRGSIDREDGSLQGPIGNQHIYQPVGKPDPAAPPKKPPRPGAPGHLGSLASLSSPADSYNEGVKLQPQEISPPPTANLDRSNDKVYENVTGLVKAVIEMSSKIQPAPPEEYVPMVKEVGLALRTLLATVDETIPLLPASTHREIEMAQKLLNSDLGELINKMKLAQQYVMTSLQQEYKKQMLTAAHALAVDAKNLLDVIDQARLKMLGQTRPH

For the compound `CCN(CC)c1ccc(N2CC=CC34O[C@@H]5C=CCOC(=O)[C@@H]5[C@H]3C(=O)N(CCO)[C@@H]4C2=O)cc1` (stereo not given in full), the composite z-score in test [1] was -0.305; in [2], -0.508; in test [3], -0.856; in test [4], -0.602; in [5] it was -0.721; in [6], -1.44. For the same compound, the composite z-score in the test with Lefty1 was -1.35; in test [8] it was -1.38; in test [10], -0.403; in [15] it was -1.77; in test [16], 0.476; with Torsin-1A (Homo sapiens) [17], -0.0491. In addition, the composite z-score was -0.669 with Torsin-1A (Homo sapiens) [18] and -0.198 in [19]. The z-score was 1.41 in test [7]; -1.47 (inactive) in test [9]; -0.271 (inactive) in [11]; 1.72 (inactive) in [12]; -0.0656 (inactive) in test [13]; -0.599 (inactive) in test [14].
As for `C=CCC(OC(C)=O)[C@@H]1[C@@H](N(Cc2ccc(-c3ccccc3)cc2)C(=O)c2ccc(C)cc2)c2cc(OCCCO)ccc2N1C(=O)c1ccc2ccccc2c1` (stereo not given in full), the composite z-score is -0.722 in test [1]; 0.117 in [2]; -0.161 in test [3]; -0.283 in test [4]; 0.576 in [5]; -0.0502 in [6]. Further, the composite z-score with Lefty1 came to 0.297; in test [8] it was 0.008; in test [10], 0.0548; in test [15] it was 0.122; in test [16], 0.108; with Torsin-1A (Homo sapiens) [17], 0.222. The results for the composite z-score (with Torsin-1A (Homo sapiens) [18]; in [19]) were -0.0531 and 0.587, respectively. The z-score in test [7] is 1.68; in test [9] it was -1.9 (inactive); in test [11] it was -0.715 (inactive); in [12], 0.137 (inactive); in test [13], 1.97 (inactive); in test [14], 0.179 (inactive).
Consider `COCCOC(=O)N1C(=O)[C@@]2(c3cc(C#CCCO)ccc31)[C@H](C(=O)N1CCN(c3ncccn3)CC1)[C@H]1C(=O)O[C@H](c3ccccc3)[C@H](c3ccccc3)N1[C@@H]2c1ccc(O)cc1`, for which the composite z-score in test [1] came to 2.17; in [2], 1.22; in [3], 1.19; in [4] it was 0.928; in test [5], 0.577; in [6] it was 0.088. Moreover, the composite z-score with Lefty1 was 0.413; in [8] it was 0.613; in test [10], 0.15; in test [15], -0.269; in test [16], -0.291; with Torsin-1A (Homo sapiens) [17], -0.144. Besides, the composite z-score with Torsin-1A (Homo sapiens) [18] turned out to be 0.522; in test [19], 1.11. The z-score in test [7] was 1.35; in test [9] it was -0.979 (inactive); in test [11], -1.79 (inactive); in [12], -0.798 (inactive); in test [13], 0.484 (inactive); in test [14] it was 0.268 (inactive).
Turning to `COc1ccc(CCNC(=O)[C@@]2(Sc3ccc(C)cc3)CC(=O)N(C(C)C)[C@@H]2c2ccc(CO)cc2)cc1`, the composite z-score in test [1] is 0.8; in test [2] it was -0.594; in test [3] it was -0.13; in test [4], -1.3; in [5] it was -0.616; in test [6], -1.26. Besides, the composite z-score with Lefty1 was -0.919; in [8], -0.29; in test [10], -1.02; in test [15] it was -0.621; in [16], -0.137; with Torsin-1A (Homo sapiens) [17], 0.939. The composite z-score with Torsin-1A (Homo sapiens) [18] is 0.122; in [19], -1.6. For the same compound, the z-score was 0.339 in test [7]; -0.424 (inactive) in [9]; -0.583 (inactive) in [11]; 0.305 (inactive) in [12]; 1.56 (inactive) in test [13]; -0.519 (inactive) in test [14].
As for `CCOC(=O)C[C@H]1[C@H](OC(=O)c2ccc(-c3ccccc3)cc2)[C@@H](NC(=O)CC(C)C)c2cc(OCCCO)ccc2N1C(=O)Cc1ccc(OC)cc1`, the composite z-score in test [1] was -0.283; in [2] it was 0.686; in [3], 0.0381; in [4], 0.54; in [5], -0.195; in test [6], 0.0007. The composite z-score with Lefty1 was -0.276; in test [8], 0.535; in test [10] it was 0.0564; in [15] it was 0.438; in test [16] it was -0.0223; in the test with Torsin-1A (Homo sapiens) [17], -0.111. Further, the results for the composite z-score (with Torsin-1A (Homo sapiens) [18]; in test [19]) were 0.508 and -0.307, respectively. Moreover, the z-score in [7] is 0.598; in [9], 0.491 (inactive); in test [11], -0.155 (inactive); in [12], 0.606 (inactive); in [13], 0.0035 (inactive); in test [14] it was -0.163 (inactive).
